Test [1] can be described thus: qHTS assay to identify small molecule agonists of the peroxisome proliferator-activated receptor delta (PPARd) signaling pathway - cell viability counter screen (AID 743211). Further: nearly all actives have a fitted effect of over 55% in size. Further: potency means the concentration at half of the fitted maximal effect. A digest of the protocol:
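PPARd-bla HEK293H cells (UAS-beta-lactamase reporter) were treated with compounds for 17 h at 37 C. Viability was then read in the same wells by CellTiter-Glo luminescence after 30 min at room temperature.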
On the technique in general: qHTS replaces the single test concentration by a dilution series.

Test [2] is described as follows: qHTS assay to identify small molecule antagonists of the peroxisome proliferator-activated receptor delta (PPARd) signaling pathway - cell viability counter screen (AID 743213). Further: nearly all actives have a fitted effect of over 50% in size. Further: potency means the concentration at half of the fitted maximal effect. A digest of the protocol:
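Viability counter-screen, qHTS format: PPARd-bla HEK293H, L165041 300 nM final, 17 h compound exposure at 37 C, CellTiter-Glo luminescence after 30 min RT.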

For test [3], the target named is Bile acid receptor (Homo sapiens) (UniProt Q96RI1). The test can be described thus: qHTS assay to identify small molecule antagonists of the farnesoid-X-receptor (FXR) signaling pathway (AID 743217; active means well fitted inhibition curve with a large enough effect in the signal ratio in the repeat runs, not every such curve was filed as active; the % refers to the signal ratio). An outline of the steps:
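HEK 293T FXR-UAS-bla, 5000 cells/well; compound + CDCA 50 uM final; 16 h, 37 °C; B/G FRET substrate 2 h RT; fluorescence.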

A short description of test [4]: qHTS assay to identify small molecule agonists of the farnesoid-X-receptor (FXR) signaling pathway - cell viability counter screen (AID 743218). Further: nearly all actives have a fitted effect of over 45% in size. A digest of the protocol: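 HEK 293T FXR-bla cells; 5 h pre-incubation, 16 h compound exposure at 37 C; LiveBLAzer substrate 2 h RT, then CellTiter-Glo 30 min RT, luminescence.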
For test [5], the target named is Bile acid receptor (Homo sapiens) (UniProt Q96RI1). The test can be described thus: qHTS assay to identify small molecule agonists of the farnesoid-X-receptor (FXR) signaling pathway (AID 743220; active means well fitted activation curve with a large enough effect in the signal ratio in the repeat runs, not every such curve was filed as active; the % refers to the signal ratio). An outline of the steps: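 Beta-lactamase reporter under UAS control in GeneBLAzer FXR HEK 293T cells (5000/well) measured with LiveBLAzer FRET substrate after 2 h at room temperature. Compound exposure lasted 16 h at 37C.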

A short description of test [6]: qHTS assay to identify small molecule antagonists of the farnesoid-X-receptor (FXR) signaling pathway - cell viability counter screen (AID 743221; active means well fitted cell-killing curve with a large enough effect in the repeat runs, not every such curve was filed as active; further: nearly all actives have a fitted effect of over 50% in size; further: potency means the concentration at half of the fitted maximal effect). A digest of the protocol: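 FXR-UAS-bla HEK 293T cells were treated with test compounds plus chenodeoxycholic acid (50 uM final) for 16 h at 37 C. Cell viability in the same wells was then read as CellTiter-Glo luminescence after 30 min at room temperature.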

The target of test [7] is Vitamin D3 receptor (Homo sapiens) (UniProt P11473). The test can be described thus: qHTS assay to identify small molecule agonists of the vitamin D receptor (VDR) signaling pathway (AID 743222; calls by dose curve). An outline of the steps: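 VDR-bla cells, 2,000/well; 4 h preincubation 37C; cpd (DMSO) 16 h; LiveBLAzer B/G substrate 2 h RT; fluorescence intensity read.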
For test [8] the target is unchanged. The test can be described thus: qHTS assay to identify small molecule antagonists of the vitamin D receptor (VDR) signaling pathway (AID 743223; active means well fitted inhibition curve with a large enough effect in the signal ratio in the repeat runs, not every such curve was filed as active; the % refers to the signal ratio). An outline of the steps: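 VDR-bla cells were plated, incubated 4 h at 37C, then given compound and 1alpha,25-dihydroxyvitamin D3 (3 nM final). After 16 h at 37C, LiveBLAzer B/G FRET substrate was added for 2 h at room temperature and fluorescence read.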

Test [9] in a line: qHTS assay to identify small molecule antagonists of the vitamin D receptor (VDR) signaling pathway - cell viability counter screen (AID 743225). Further: nearly all actives have a fitted effect of over 50% in size. Further: potency means the concentration at half of the fitted maximal effect. A digest of the protocol:
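VDR-bla HEK 293T cells, 4 h pre-incubation at 37C, then compound plus 1-alpha,25-dihydroxyvitamin D3 (3 nM final) for 16 h. After the beta-lactamase FRET read, CellTiter-Glo was added to the same wells; luminescence after 30 min at room temperature.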

Test [10] is described as follows: qHTS assay to identify small molecule agonists of the NFkB signaling pathway - cell viability counter screen (AID 1159515; calls by dose curve; further: series mostly up to about 61 µM; nearly all actives have a fitted effect of over 55% in size). An outline of the steps:
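Luminescence from CellTiter-Glo (30 min, room temperature) gives viability, measured in the same wells as the beta-lactamase reporter read. Cells were NFkB-bla ME-180, 2,000 per well, treated 5 hr with compounds.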

Test [11] can be described thus: qHTS assay to identify small molecule agonists of the endoplasmic reticulum stress response signaling pathway (AID 1159516; active means well fitted activation curve with a large enough effect in the signal ratio in the repeat runs, not every such curve was filed as active; the % refers to the signal ratio; further: potency means the concentration at half of the fitted maximal effect). A digest of the protocol: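 Read-out is beta-lactamase cleavage of a FRET substrate (405 nm excitation; 460 and 530 nm emissions) in ESRE-bla HeLa cells after a 5 hr compound exposure at 37 C. Substrate incubation ran 2 hr at room temperature.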

Test [12] in a line: qHTS assay to identify small molecule agonists of the endoplasmic reticulum stress response signaling pathway - cell viability counter screen (AID 1159517; calls by dose curve;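 further: HeLa cells carrying an ER stress response element beta-lactamase reporter; series mostly up to about 61 µM; nearly all actives have a fitted effect of over 50% in size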). An outline of the steps: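 Cells, HeLa ESRE-bla; density, 1,500/well; dosing, 5 hr at 37 C, 5% CO2; readout, CellTiter-Glo luminescence after 30 min RT.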
Test [13] can be described thus: qHTS assay to identify small molecule antagonists of the retinoid-related orphan receptor gamma (ROR-gamma) signaling pathway - cell viability counter screen (AID 1159520). Further: nearly all actives have a fitted effect of over 50% in size. A digest of the protocol: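 Cytotoxicity was read from cellular ATP (CellTiter-Glo luminescence) after 16 hr at 37 C with 1 uM doxycycline induction. The inducer was added 2 hr after compound transfer to Tet-on ROR gamma CHO cells.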

The target of test [14] is Nuclear receptor ROR-gamma (Homo sapiens) (UniProt P51449). The test can be described thus: qHTS assay to identify small molecule antagonists of the retinoid-related orphan receptor gamma (ROR-gamma) signaling pathway (AID 1159521). A digest of the protocol:
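Tet-on RORγ CHO cells carrying a ROR response element–luciferase reporter were pretreated with compounds for 2 h, then induced with 1 uM (final) doxycycline hyclate for 16 h at 37 C. Antagonism was read as decreased ONE-Glo luminescence.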

Test [15] can be described thus: qHTS assay to identify small molecule agonists of the vitamin D receptor (VDR) signaling pathway - cell viability counter screen (AID 743224). Further: nearly all actives have a fitted effect of over 50% in size. Further: potency means the concentration at half of the fitted maximal effect. A digest of the protocol: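 Luminescence from CellTiter-Glo, read after 30 min at room temperature, reports viability of VDR-bla cells treated with compounds for 16 h at 37C in the wells used for the beta-lactamase FRET read.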

Test [16] can be described thus: qHTS assay to identify small molecule agonists of the AP-1 signaling pathway (AID 1159526; calls by dose curve).
For test [17], the target named is Peroxisome proliferator-activated receptor delta (Homo sapiens) (UniProt Q03181). The test is described as follows: qHTS assay to identify small molecule agonists of the peroxisome proliferator-activated receptor delta (PPARd) signaling pathway (AID 743212; calls by dose curve). A digest of the protocol:
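HEK293H UAS-bla reporter cells, human PPARd system; compounds delivered in DMSO after 5 h plating, then at 37 C. Beta-lactamase FRET read, 2 h RT substrate step.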

Test [18] shares this target. The test is described as follows: qHTS assay to identify small molecule antagonists of the peroxisome proliferator-activated receptor delta (PPARd) signaling pathway (AID 743215; active means well fitted inhibition curve with a large enough effect in the signal ratio in the repeat runs, not every such curve was filed as active; the % refers to the signal ratio;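 further: cells stimulated with agonist L165041 at 300 nM final during compound exposure; series mostly up to about 62 µM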). An outline of the steps:
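Read-out is beta-lactamase FRET fluorescence, measured 2 h after substrate addition at room temperature. Beforehand, UAS-bla HEK293H cells carrying the PPARd reporter were exposed to compounds with L165041 at 300 nM final for 17 h at 37 C.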

Test [19] in a line: qHTS assay to identify small molecule agonists of the AP-1 signaling pathway - cell viability counter screen (AID 1159525; calls by dose curve; further: nearly all actives have a fitted effect of over 55% in size). An outline of the steps: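 Luminescent ATP readout (Cell Titer Glo, 30 min RT), normalised to DMSO and tetra n-octyl ammonium bromide controls. Cells were ME-180 AP-1-bla in 0.5% dialyzed FBS Opti-MEM, with a 5 h, 37 °C compound exposure.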
The target in test [20] is Retinoic acid receptor RXR-alpha (Homo sapiens) (UniProt P19793). The test is described as follows: qHTS assay to identify small molecule agonists of the RXR signaling pathway (AID 1159527; calls by dose curve; further: nearly all actives have a fitted effect of over 35% in size). A digest of the protocol:
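GeneBLAzer RXR-alpha-UAS-bla HEK 293T cells in medium with 2% charcoal-stripped FBS, pre-incubated 5 hr at 37 C, then exposed to compounds 16 hr. Beta-lactamase reporter read by FRET substrate, 2 hr room temperature, 460/530 nm emission.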

Records with an inconclusive call do not appear. Unmarked numbers belong to inactive results. Active and inactive are the calls of the source. Unless noted, the call rests on the fitted dose curve; in most records, active means well fitted curve in the direction sought with a large enough effect in the repeat runs; inconclusive means weak or mixed curves; inactive means no such curve, though single readings can be large; an effect the other way counts as inactive or inconclusive.

Drawing on PubChem BioAssay (Tox21), this text covers Potency and outcome for 10 compounds.

Sequence of Vitamin D3 receptor (Homo sapiens) (P11473 whole entry, looked up): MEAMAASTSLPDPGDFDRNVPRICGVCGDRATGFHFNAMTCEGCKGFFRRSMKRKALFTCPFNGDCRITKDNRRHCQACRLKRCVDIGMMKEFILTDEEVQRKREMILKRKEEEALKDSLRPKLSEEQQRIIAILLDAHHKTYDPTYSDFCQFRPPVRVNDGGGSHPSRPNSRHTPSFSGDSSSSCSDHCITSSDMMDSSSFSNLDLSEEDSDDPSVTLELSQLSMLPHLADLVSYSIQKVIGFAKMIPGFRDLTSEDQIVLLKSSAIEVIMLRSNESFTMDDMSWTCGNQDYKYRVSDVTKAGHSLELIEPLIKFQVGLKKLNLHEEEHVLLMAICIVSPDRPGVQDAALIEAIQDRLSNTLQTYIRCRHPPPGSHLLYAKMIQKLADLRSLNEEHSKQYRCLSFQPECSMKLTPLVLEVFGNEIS
Sequence of Peroxisome proliferator-activated receptor delta (Homo sapiens) (Q03181 whole entry, looked up): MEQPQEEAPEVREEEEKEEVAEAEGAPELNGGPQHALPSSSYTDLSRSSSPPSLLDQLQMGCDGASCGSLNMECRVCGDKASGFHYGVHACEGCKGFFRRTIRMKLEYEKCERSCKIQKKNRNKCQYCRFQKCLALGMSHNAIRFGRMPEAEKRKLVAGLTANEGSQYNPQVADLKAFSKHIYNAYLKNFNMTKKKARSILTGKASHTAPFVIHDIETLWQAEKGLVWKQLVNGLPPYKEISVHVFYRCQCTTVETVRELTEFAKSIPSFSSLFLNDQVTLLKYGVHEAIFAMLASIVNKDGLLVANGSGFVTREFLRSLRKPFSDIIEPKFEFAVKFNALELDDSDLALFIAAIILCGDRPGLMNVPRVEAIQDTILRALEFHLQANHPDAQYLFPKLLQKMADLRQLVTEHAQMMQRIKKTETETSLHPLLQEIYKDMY
Sequence of Bile acid receptor (Homo sapiens) (Q96RI1 whole entry, looked up): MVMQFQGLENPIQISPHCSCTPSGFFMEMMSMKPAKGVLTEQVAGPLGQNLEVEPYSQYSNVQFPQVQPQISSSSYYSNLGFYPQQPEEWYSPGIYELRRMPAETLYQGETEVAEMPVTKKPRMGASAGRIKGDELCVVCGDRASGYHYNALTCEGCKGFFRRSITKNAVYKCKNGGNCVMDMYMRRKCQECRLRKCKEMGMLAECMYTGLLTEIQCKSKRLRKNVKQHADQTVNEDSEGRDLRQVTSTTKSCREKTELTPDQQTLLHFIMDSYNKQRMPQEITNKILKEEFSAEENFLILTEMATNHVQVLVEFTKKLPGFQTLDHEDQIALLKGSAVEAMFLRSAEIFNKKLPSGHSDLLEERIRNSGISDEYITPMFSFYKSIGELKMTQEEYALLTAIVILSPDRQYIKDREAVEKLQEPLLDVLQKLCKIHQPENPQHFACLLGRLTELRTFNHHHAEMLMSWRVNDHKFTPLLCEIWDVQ
Sequence of Retinoic acid receptor RXR-alpha (Homo sapiens) (P19793 whole entry, looked up): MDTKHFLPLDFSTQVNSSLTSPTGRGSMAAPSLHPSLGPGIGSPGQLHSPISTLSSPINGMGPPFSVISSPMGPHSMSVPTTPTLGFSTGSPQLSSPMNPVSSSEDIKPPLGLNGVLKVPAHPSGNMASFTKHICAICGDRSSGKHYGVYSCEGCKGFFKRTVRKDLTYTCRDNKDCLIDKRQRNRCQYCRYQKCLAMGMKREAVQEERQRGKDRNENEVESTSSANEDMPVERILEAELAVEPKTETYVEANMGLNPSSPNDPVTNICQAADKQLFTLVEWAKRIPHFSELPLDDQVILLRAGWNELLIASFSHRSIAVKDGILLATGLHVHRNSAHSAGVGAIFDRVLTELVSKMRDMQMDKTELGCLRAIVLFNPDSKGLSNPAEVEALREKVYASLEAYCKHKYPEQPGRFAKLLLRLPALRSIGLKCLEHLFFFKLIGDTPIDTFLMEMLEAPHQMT

For `Cc1cc(CC(=O)O)c(C)n1-c1ccc(Cl)cc1`, the Potency entry in test [1], in [2], in test [4], in test [6], in test [8] and in test [9] was “inactive” each time. Besides, the Potency entry in test [10], in test [11], in test [13] and in test [14] was “inactive” throughout. In addition, the outcome in test [3], in [5], in test [7] and in test [12] was inactive.
For the compound `O=S(=O)(O)c1ccc(O)c2ncccc12`, the Potency result in [1], in test [2], in test [6], in test [15], in test [9] and in test [10] was “inactive” in each case. Moreover, the Potency result in [11], in test [13], in test [14] and in test [16] was “inactive” each time. The call in test [3], in test [5], in test [7] and in test [12] was inactive.
For `CC(C)CCCCCCOC(=O)c1ccc(C(=O)OCCCCCCC(C)C)c(C(=O)OCCCCCCC(C)C)c1`, the Potency entry in test [1], in [2], in test [4], in test [8], in [15] and in test [10] was “inactive” in each case. The Potency result in test [11], in test [14], in test [19] and in [16] was “inactive” each time. Besides, the call in [17], in test [18], in test [7] and in test [12] was inactive.
Turning to `O=C(O)c1cn(C2CC2)c2cc(Cl)c(F)cc2c1=O`, the Potency entry in test [1], in [2], in test [6], in [8], in test [15] and in [9] was “inactive” each time. The Potency result in test [10], in test [11], in [14], in [19] and in test [16] was “inactive” in each case. The result in test [18], in test [7] and in test [12] was inactive.
`Cc1c(Cn2ccnc2)c2ccccc2n1CCC(=O)O`: the Potency entry in test [1], in [2], in test [4], in test [6], in test [15] and in test [9] was “inactive” throughout. Also, the Potency result in [10], in [11], in test [13], in test [14] and in test [20] was “inactive” throughout. Also, the call in [17], in test [7] and in [12] was inactive.
Regarding `CCCCCCc1ccc(N)cc1`, the Potency entry in test [1], in [2], in test [6], in [8], in test [9] and in [10] was “inactive” in each case. For the same compound, the Potency entry in test [11], in test [13], in test [14] and in test [16] was “inactive” each time. Also, the compound was called inactive in test [18], in test [3], in test [7] and in test [12].
Turning to `CCOC(=O)[C@H](CCc1ccccc1)N[C@H]1CCc2ccccc2N(CC(=O)O)C1=O`, the Potency in test [1] was 29.8 µM (active); in [2], 26.6 µM (active); in [6], 29.8 µM (active); in test [15], 21.1 µM (active); in test [9], 21.3 µM (active); in [11], 21.3 µM (active). Also, the Potency result in test [10], in test [13], in [14] and in [20] was “inactive” each time. Moreover, the compound was classed as inactive in test [12].
In the case of `CC1=CCC(C(C)C)C=C1` (stereo not given), the Potency entry in test [1], in test [2], in [4], in test [15], in [10] and in test [11] was “inactive” in each case. Moreover, the Potency entry in test [13], in test [19], in test [16] and in [20] was “inactive” in each case. The call in test [12] was inactive.
Take `CN(C)CC[C@@H](c1ccc(Br)cc1)c1ccccn1`: the compound was classed as inactive in test [17], in [18], in test [3], in test [5] and in test [12]. The Potency entry in [2], in test [4], in [10], in [11], in test [14] and in test [19] was “inactive” throughout. Further, the Potency entry in test [16] and in test [20] was “inactive” throughout.
Consider `CC(C)c1ccc2c(C(C)C)cc(C(C)C)c(S(=O)(=O)O)c2c1`, for which the Potency entry in test [1], in [2], in [4], in [6], in test [9] and in test [10] was “inactive” throughout. For the same compound, the Potency result in test [13], in test [14], in [19] and in test [20] was “inactive” each time. Further, the compound was classed as inactive in test [17], in test [18], in [3], in test [5], in [7] and in [12].
